Sampled rows, rich in hits. Any-hit rate of the full collection: about 3.4%.
PG9 binder – small molecules binding HIV-1 gp120 antibody PG9 | TR-FRET gp120-PG9 antibody binding | inhibition, % at 6.7 µM | hit rate 0.43% among 360,000 | AID 624416; in the data active means inhibition above about 8.5%
GAA850 FXN act – frataxin GAA850 promoter activation; hit rate 0.56% among 360,000; HEK293 lucGAA850 FXN promoter luciferase reporter, 24 h; percent of 10 µM SAHA response; activation, % at 6 µM;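 active means activation above the average of all compounds screened plus 3 SD, cutoff fixed separately per campaign, cut at about 7.5% in these data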
AI-2 QS mod – Vibrio harveyi AI-2 quorum sensing modulation; Vibrio harveyi JMH597 AI-2 luminescence/OD600 ratio, 9 h; stronger effect = lower value; strain lacks LuxN and CqsS sensors; 0 = neutral-control median; activity change, % at 7.5 µM; hit rate 0.4% among 300,000; AID 2094; in the data active means activity change below about -75%, passing the limit was not always enough;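 further: luminescence divided by OD600 gain over 9 h not by final OD600 alone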
HSP90 inh – HSP90 refolding inhibition in rabbit reticulocyte lysate; luciferase refolding luminescence, 3 h; inhibition, % at 5.6 µM; hit rate 0.91% among 290,000; AID 1789;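 active means inhibition above the screen-wide mean plus 3 SD, computed separately per campaign, cut at about 16% in these data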;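 further: inhibitors lower the luminescence because luciferase stays unfolded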
HSF1 inhib – HSF1 inhibition; hit rate 0.77% among 300,000; NIH3T3-HGL HSE-luciferase, MG132-induced, luminescence 8 h; stronger effect = lower value; activity change, negative = inhibition, % at 7.5 µM (by protocol);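 active means more than half of replicate wells show activity change below -50%, luminescence cut by over half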;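 further: luciferase reports HSF-1 transcriptional activity via heat shock element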
SMARCA2 activ – increases SMARCA2 function in MMTV reporter cells; MG213 cells, MMTV-luciferase reporter, dexamethasone, overnight; AID 652017; activation, % at 9.1 µM; hit rate 1% among 370,000; in the data active means activation above about 7.8%
SMARCA2 act conf – SMARCA2 activation, confirmation screen; AID 652260; MG213 cells, MMTV-luciferase with dexamethasone, luminescence, overnight; MG213 cells expressing E1A, Rb sequestered; DMSO wells 0%, reference activator 100%; hit rate 30% among 3,500; shares compounds with SMARCA2 activ; activation, % at 9.1 µM;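 active means activation above its plate's cutoff, the mean activation of tested wells plus 3 SD, cut at about 7.9% in these data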
GAL4-VP16 Luc – counter-screen for SMARCA2 activators: GAL4-VP16 luciferase reporter activation; activation, % at 9.1 µM; hit rate 41% among 3,500; HEK293 GAL4-VP16 pG5luc reporter, luciferase luminescence; scaled: DMSO wells 0%, SAHA wells 100%; shares compounds with SMARCA2 activ;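 active means activation above the solvent-only control well mean plus 3 SD, averaged across control plates, cut at about 5.2% in these data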
Numbers stand for hits; - = inactive; . = no result shown.

SMILES	PG9 binder	GAA850 FXN act	AI-2 QS mod	HSP90 inh	HSF1 inhib	SMARCA2 activ	SMARCA2 act conf	GAL4-VP16 Luc
COc1cc2c(c(OC)c1OC)C1(CCCCC1)CC2NCC=C(C)C (configuration not stated)	-	.	.	.	.	-	.	.
Cc1cc(NS(=O)(=O)c2ccc(NC(=O)Cc3ccccc3)cc2)no1	.	.	.	.	.	-	.	.
Cc1noc(C)c1S(=O)(=O)Nc1ccc2c(c1)C(=O)N([C@H](C)CO)C[C@H](C)[C@@H](CN(C)C(=O)CCCN(C)C)OCCCC[C@@H](C)O2	-	-	.	.	.	-	.	.
CCCC[C@H]1C2CC(OC(=O)Nc3ccccc3C(F)(F)F)C(C2)[C@H]2CCCCN21 (some centres not stated)	.	.	.	.	.	-	.	.
CCSc1n[nH]c(=O)n1C	-	.	.	.	.	-	.	.
COc1ccc(-c2ccc3c(n2)CCCN3S(=O)(=O)c2cccs2)cc1	-	.	.	.	.	-	.	.
COc1ccc(/C=N/NC(=O)c2cccnc2)cc1CN1CCCc2ccccc21	-	-	-	-	-	-	.	.
COc1ccc(CC(=O)Nc2ccc(-c3cn4ccccc4n3)cc2)cc1OC	-	-	-	-	-	-	.	.
Cc1cc(C)cc(OC(=O)CS(=O)c2ccc(C(F)(F)F)cc2[N+](=O)[O-])c1 (configuration not stated)	-	-	-	-	-	14	13	-
O=C(NCc1ccco1)Nc1ccc([N+](=O)[O-])cc1	-	-	-	-	-	-	.	.
O=C(NCCO)c1ccc(Oc2ccc(C(F)(F)F)cc2[N+](=O)[O-])cc1	-	-	-	-	-	-	.	.
N/C(Cc1cccs1)=N\OC(=O)COc1ccccc1Cl	-	-	-	-	-	8.4	-	6.8
CCOC(=O)Cn1cnc(-c2ccc([N+](=O)[O-])cc2)c1	-	-	-	-	-	8.8	-	5.8
O=C(c1cccc(NC2=NC3CS(=O)(=O)CC3S2)c1)N1CCN(c2ccc(F)cc2)CC1 (configuration not stated)	-	-	-	-	-	8.2	-	-
Cc1cccc(C)c1NC(=O)C1C(c2ccc3c(c2)OCO3)=Nc2ccccc2N1C(=O)c1ccccn1 (configuration not stated)	-	.	.	.	.	8.1	-	-
COc1ccccc1CNC(=O)c1ccccc1NC(=O)C1=C(C)OCCS1	-	-	-	-	-	8.1	-	-
CC(C)(C)c1nnc(NC(=O)c2ccc3c(c2)OCO3)s1	-	-	-	-	-	10	8.4	6.4
C=CCOc1ccc(/C=N/NC(=O)CC(=O)NC2CCCCC2)cc1	-	-	-	-	-	-	.	.
COc1ccccc1-c1csc(C(NC(C)=O)c2cccc(F)c2)n1 (configuration not stated)	-	-	.	.	.	8.4	-	-
COc1cccc(C(=O)Nc2ccc(NC(=O)C(C)C)nc2)c1	-	-	-	-	-	8.5	-	-
O=c1c2c(nc3cc(-c4ccc(Cl)cc4)[nH]n13)CCS2	-	-	-	-	-	12.6	8.6	7.6
CCCN1C(=O)C(=O)N(CC(=O)c2cc(C)n(C3CC3)c2C)C1=O	-	-	.	.	.	12	11	8.7
Cc1cccc(NC(=O)c2cc(S(=O)(=O)N3CCCCC3)c[nH]2)c1	-	-	.	.	.	-	.	.
CC(/C=N/NC(=O)c1cccs1)=C\c1ccco1	-	-	-	-	-	9.2	9.3	12
CCOC(=O)C(=CNCC(=O)O)C(=O)OCC	-	-	-	-	-	11.1	-	-
SMILES	PG9 binder	GAA850 FXN act	AI-2 QS mod	HSP90 inh	HSF1 inhib	SMARCA2 activ	SMARCA2 act conf	GAL4-VP16 Luc
CC(C)(C)Nc1ncnc2c1cnn2-c1ccccc1	-	-	-	.	-	8.3	11	13
CC(=O)c1ccc(N2CCN(S(=O)(=O)c3ccc4c(c3)CCC(=O)N4)CC2)cc1	-	-	.	.	.	-	.	.
Cc1ccc(C(=O)N(C)[C@H]2C[C@H]3c4[nH]c5c(-c6cccc(C)c6)cccc5c4CCN3C[C@H]2[C@H](C)O)cc1	.	.	.	.	.	-	.	.
Cc1ccc2nc3c(cc(C(=O)NCc4ccco4)c(=N)n3C3CCCC3)c(=O)n2c1	-	-	.	-	-	9.1	15	-
CCC(C)c1ccc(N(C(=O)c2ccco2)C(C(=O)NC2CCCC2)c2cccnc2)cc1 (configuration not stated)	-	-	.	-	-	8.1	-	5.2
CCCCOCCCNC(=O)C[C@@H]1C[C@@]2(C(=O)OC)CC(C)(C)CC=C2N(Cc2ccc3c(c2)OCO3)C1=O	-	.	.	.	.	-	.	.
Cc1csc(NC(=O)c2ccc3ccccc3n2)n1	-	-	-	-	-	-	.	.
O=C(CSc1nnc(-c2ccccn2)n1-c1ccc(Cl)cc1)Nc1ccc(S(=O)(=O)Nc2nccs2)cc1	.	.	.	.	.	-	.	.
COc1ccccc1OCC(=O)NCc1ccco1	-	-	-	-	-	-	.	.
Cc1ccc(F)cc1NC(=O)CCC(=O)c1cccs1	-	-	-	-	-	-	.	.
NC1=NC(=O)/C(=C/C=C/c2cccs2)S1	-	-	-	.	-	16	8.6	5.8
COC1=C[C@H](C(=O)NC2CCN(Cc3ccccc3)CC2)[C@H](C)[C@@H](c2ccccc2)CC1=O	.	.	.	.	.	-	.	.
COc1cccc(C(=O)N[C@H](C(=O)N2CCC[C@H]2C(=O)NCc2ccccc2)C(C)C)c1	-	.	.	.	.	-	.	.
O=C(O)C(=O)/C(=C\c1ccc([N+](=O)[O-])cc1)c1ccc2ccccc2n1	-	-	-	-	-	8.7	-	11
O=C(C1=C(O)C(=O)N(CCCn2ccnc2)C1c1ccccc1)c1ccco1 (configuration not stated)	.	-	-	-	-	.	.	.
Cc1[nH]c(C)c(S(=O)(=O)Nc2ccc(F)cc2Cl)c1C(=O)N1CCCC1	-	-	-	-	-	9.0	-	-
COCc1[nH]nc2c1C(c1ccc3c(c1)OCO3)N(Cc1ccccc1)C2=O (configuration not stated)	-	.	.	.	.	-	.	.
COc1cc(C(=O)N2CC(=O)Nc3ccccc32)cc(OC)c1OC	-	-	.	.	.	9.2	-	-
CCOC(=O)[C@]12CCC=C1N(Cc1ccccc1)C(=O)[C@H](CC(=O)NCCc1ccccc1OC)C2	-	.	.	.	.	10	-	-
COc1ccc2c(c1OC)C(=O)OC2Nc1ncc(Br)cc1Br (configuration not stated)	-	-	-	-	-	-	.	.
O=C(c1nnsc1S(=O)c1ccc(Cl)cc1)N1CCOCC1 (configuration not stated)	-	-	-	-	-	-	.	.
COc1ccccc1CNC(=O)N(CCc1c(C)[nH]c2ccccc12)Cc1cccs1	.	.	.	.	.	-	.	.
CC1(C)COC(c2cc3c(cc2Br)OCO3)OC1	-	-	.	.	.	8.1	-	-
O=C1c2cccc3cc([N+](=O)[O-])cc(c23)C(=O)N1CCN1CCCC1	-	-	-	-	-	64.2	-	6.5

Bioassay records as filed in PubChem.
